Consider 1 molecule from PubChem BioAssay AID651918 (Vanderbilt Specialized Chemistry Center, 2012).

Calls of active or inactive are those of the source. The rule behind the calls is not given here.

For the assay, the target named is Histone deacetylase 1 (Homo sapiens) (UniProt Q13547). Nature of the assay: recombinant HDAC1 deacetylase inhibitors – biochemical, HDAC isoform panel, selectivity assay for E-cadherin restoration project, profiling panel (AID 651918). The note with it: recombinant HDAC1, fluorogenic peptide substrate deacetylation; series mostly up to 10 µM.
Sequence of Histone deacetylase 1 (Homo sapiens) (Q13547 whole entry, looked up, canonical isoform): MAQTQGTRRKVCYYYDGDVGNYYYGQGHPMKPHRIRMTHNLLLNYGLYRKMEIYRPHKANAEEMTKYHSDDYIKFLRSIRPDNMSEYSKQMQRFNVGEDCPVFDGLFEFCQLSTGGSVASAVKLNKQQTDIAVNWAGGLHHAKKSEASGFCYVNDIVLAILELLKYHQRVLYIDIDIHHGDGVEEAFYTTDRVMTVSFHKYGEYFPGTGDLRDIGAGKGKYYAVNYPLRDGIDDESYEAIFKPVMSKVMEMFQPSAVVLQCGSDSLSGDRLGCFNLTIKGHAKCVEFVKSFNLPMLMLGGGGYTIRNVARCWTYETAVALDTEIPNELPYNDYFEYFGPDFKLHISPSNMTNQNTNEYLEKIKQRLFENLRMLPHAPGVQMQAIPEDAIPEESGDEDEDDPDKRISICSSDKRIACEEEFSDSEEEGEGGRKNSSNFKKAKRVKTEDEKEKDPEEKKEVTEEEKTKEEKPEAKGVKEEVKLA

On to `O=C(NCCCNC(=O)c1ccc[nH]c1=O)c1cc(-c2ccccc2)on1`, for which the outcome was inactive.
